Compounds with a hit are over-represented: about 0.12% of the library has one in this group of screens.
Ub-GFP proteasome = Ubiquitin-GFP Assay; Ubiquitin-GFP reporter cells, proteasome inhibition, GFP fluorescence; response scale: untreated = 0%, 10 µM MG-132 = 100%; Potency, µM (doses to about 45.9 µM), actives largely listed as activators; 67,000 tested, under 10 active; AID 526, 2006; active means well fitted activation curve with a large enough effect, not every such curve was filed as active
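GFP accumulation read-out: laser plate cytometry counting ubiquitin(G76V)-GFP-expressing U2OS cells after 4 hr compound exposure at 37 °C. Titrations spanned 46 uM to 2.9 nM; 0% = basal, 100% = 10 uM MG-132; concentration-response curves fitted.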
HBB splice mod = qHTS Assay for Modulators of Hemoglobin Beta Chain Splicing; HBB splicing reporter cell assay, activation; EGFP reporter with mutant IVS2-654 intron; response scale: normalised to 500 nM splice-correcting PNA; Potency, µM (top dose mostly 46.1 µM), hits mostly activators; 65,000 compounds, 0.06% hits
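HeLa cells stably expressing EGFP interrupted by mutant beta-globin intron 2 (IVS2-654), 500/well in 2% FCS. Treated with compound for 2 days at 37C. Splicing correction scored as total well GFP intensity (488 nm excitation, 500-520 nm emission); 500 nM antisense PNA served as control.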
Epigenetic mod = qHTS Assay for Epigenetic Modulators; mouse C127i GFP locus derepression, cytometry, 30 h; Potency, µM (titrated, usually from 46.1 µM); 68,000 compounds, 0.09% hits
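Murine C127i mammary cells carrying a silenced, stably integrated CMV-driven GFP reporter were treated with compound for 30 hours at 37 C. After PBS washes, GFP-positive cells were counted by laser-scanning microplate cytometry.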
Of the large screens only hits and unclear results are named; the others gave an inactive call. Unless noted, the call rests on the fitted dose curve; in most records, active means well fitted curve in the direction sought with a large enough effect; inconclusive means small, poorly fitted or top-dose-only effect, or another doubt; inactive means no such curve, though single readings can be large; an effect the other way counts as inactive or inconclusive.

O=C(O)[C@@H]1[C@H](C(=O)O)[C@]2(Cl)C(Cl)=C(Cl)[C@@]1(Cl)C2(Cl)Cl	Epigenetic mod 3.2µM
CC(=O)[C@@H]1CC[C@@H]2[C@H]3CC[C@H]4C[C@@H](O)CC[C@]4(C)[C@@H]3C(=O)C[C@]21C	none
O=S1OCC2C(CO1)C1(Cl)C(Cl)=C(Cl)C2(Cl)C1(Cl)Cl (stereo not drawn)	none (no result: Ub-GFP proteasome, Epigenetic mod)

Screens from PubChem BioAssay.
